Test results taken from PubChem BioAssay (NCI).
About 79,000 compounds went through this panel and 15% of them were active in at least one assay; those are over-represented in the sample as a whole. A number with no mark means an inactive call. Calls of active or inactive are those of the source. Cut-off read from the data, not from the text of the source: active = growth inhibition above about 70%; inactive = the rest.

Assays:
[1] = NCI Yeast Anticancer Drug Screen. Data for the rad50 strain (AID 155);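 note: 0% = growth of vehicle-only cultures of the same strain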; conditions: S. cerevisiae rad50 strain growth inhibition, stronger effect = higher value
Summary of the method: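 Growth of the mutant yeast was measured after compound exposure and referenced to vehicle-treated cultures.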

[2] = NCI Yeast Anticancer Drug Screen. Data for the mec2-1 strain (AID 157); conditions: S. cerevisiae mec2-1 strain, stronger effect = higher value
Summary of the method: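 Using mec2-1 yeast: add compound, measure growth, express inhibition versus vehicle-treated cultures.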

[3] = NCI Yeast Anticancer Drug Screen. Data for the sgs1 mgt1 strain (AID 161);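 note: 0% = growth of cultures given vehicle only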; conditions: S. cerevisiae sgs1 mgt1 strain, stronger effect = higher value
Summary of the method: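 Yeast cells carrying a defined DNA-repair defect were exposed to test compounds. Growth inhibition was measured relative to vehicle-treated controls.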

[4] = NCI Yeast Anticancer Drug Screen. Data for the cln2 rad14 strain (AID 165);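 note: 0% = growth equal to vehicle treated cultures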; conditions: S. cerevisiae cln2 rad14 strain, stronger effect = higher value
Summary of the method: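 Yeast strain cln2 rad14, bearing defects in cell cycle control and DNA repair, serves as the test system; values reflect growth inhibition compared with vehicle.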

[5] = NCI Yeast Anticancer Drug Screen. Data for the bub3 strain (AID 167); conditions: S. cerevisiae bub3 mutant strain, stronger effect = higher value
Summary of the method: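 Whole-cell yeast assay. The mutant strain was incubated with compounds, and growth inhibition was determined by comparison with vehicle-treated cells.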

[6] = NCI Yeast Anticancer Drug Screen. Data for the mlh1 rad18 strain (AID 175); conditions: S. cerevisiae mlh1 rad18 strain growth inhibition, stronger effect = higher value
Summary of the method: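 Steps: expose repair-defective yeast to compound; measure growth; express inhibition against vehicle-treated controls.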

[7] = at 5.0 µM (retest, dose inferred, filed as 0.5)
[8] = at 50.0 µM (retest, dose inferred, filed as 5.0)

In the case of `CCOP(=O)(Cc1cccc2ccccc12)OCC`, the growth inhibition [1, 7] is reported as 5%, the growth inhibition [1, 8] is reported as 13% and the growth inhibition ([1]; at 50.0 µM) is reported as 4.65%. The growth inhibition [2, 7] was 5%, the growth inhibition [2, 8] was -6% and the growth inhibition ([2]; at 50.0 µM) was -7.95%. For the same molecule, the growth inhibition [3, 7] was 4%, the growth inhibition [3, 8] was 17% and the growth inhibition ([3]; at 50.0 µM) was 13.4%. It also gave a growth inhibition [4, 7] of 2%, a growth inhibition [4, 8] of 14% and a growth inhibition ([4]; at 50.0 µM) of 2.1%. For the same molecule, the growth inhibition [5, 7] was 14%, the growth inhibition [5, 8] was 2% and the growth inhibition ([5]; at 50.0 µM) was 19.9%. The growth inhibition [6, 7] was 17%, the growth inhibition [6, 8] was 29% and the growth inhibition ([6]; at 50.0 µM) was -3.35%.

For `O=[N+]([O-])c1cc(S(=O)(=O)F)ccc1S`, the growth inhibition [1, 7] was -76%, the growth inhibition [1, 8] was 89% (active) and the growth inhibition ([1]; at 50.0 µM) was 91.2% (active). The growth inhibition [2, 7] was -32%, the growth inhibition [2, 8] was 93% (active) and the growth inhibition ([2]; at 50.0 µM) was 77.5% (active). For the same molecule, the growth inhibition [3, 7] was -34%, the growth inhibition [3, 8] was 88% (active) and the growth inhibition ([3]; at 50.0 µM) was 88.9% (active). The growth inhibition [4, 7] was -40%, the growth inhibition [4, 8] was 90% (active) and the growth inhibition ([4]; at 50.0 µM) was 86.7% (active). The growth inhibition [5, 7] was -59%, the growth inhibition [5, 8] was 90% (active) and the growth inhibition ([5]; at 50.0 µM) was 91.8% (active). The growth inhibition [6, 7] was -103%, the growth inhibition [6, 8] was 92% (active) and the growth inhibition ([6]; at 50.0 µM) was 95.8% (active).

For `CCN1/C(=C\c2ccc3cc(C)ccc3[n+]2CC)[Se]c2ccccc21`, the growth inhibition [1, 7] was 98% (active), the growth inhibition [1, 8] was 98% (active) and the growth inhibition ([1]; at 50.0 µM) was 99.2% (active). The growth inhibition [2, 7] was 100% (active), the growth inhibition [2, 8] was 100% (active) and the growth inhibition ([2]; at 50.0 µM) was 99.4% (active). The growth inhibition [3, 7] was 95% (active), the growth inhibition [3, 8] was 99% (active) and the growth inhibition ([3]; at 50.0 µM) was 99.5% (active). For the same molecule, the growth inhibition [4, 7] was 98% (active), the growth inhibition [4, 8] was 94% (active) and the growth inhibition ([4]; at 50.0 µM) was 99.5% (active). For the same molecule, the growth inhibition [5, 7] was 95% (active), the growth inhibition [5, 8] was 99% (active) and the growth inhibition ([5]; at 50.0 µM) was 97% (active). For the same molecule, the growth inhibition [6, 7] was 99% (active), the growth inhibition [6, 8] was 99% (active) and the growth inhibition ([6]; at 50.0 µM) was 99.5% (active).

In the case of `CCCCCCCCCCCC[As](=O)(O)O`, the growth inhibition [1, 7] is reported as 0%, the growth inhibition [1, 8] is reported as 31% and the growth inhibition ([1]; at 50.0 µM) is reported as 99.4% (active). For the same molecule, the growth inhibition [2, 7] was -1%, the growth inhibition [2, 8] was 26% and the growth inhibition ([2]; at 50.0 µM) was 99.3% (active). For the same molecule, the growth inhibition [3, 7] was 7%, the growth inhibition [3, 8] was 48% and the growth inhibition ([3]; at 50.0 µM) was 98.2% (active). For the same molecule, the growth inhibition [4, 7] was -3%, the growth inhibition [4, 8] was 46% and the growth inhibition ([4]; at 50.0 µM) was 98.5% (active). The growth inhibition [5, 7] was 3%, the growth inhibition [5, 8] was 53% and the growth inhibition ([5]; at 50.0 µM) was 99.2% (active). For the same molecule, the growth inhibition [6, 7] was 6%, the growth inhibition [6, 8] was 51% and the growth inhibition ([6]; at 50.0 µM) was 98.9% (active).

With `CCOP(=O)(Oc1ccc([N+](=O)[O-])cc1)c1ccccc1C(C)C` (configuration not stated) the growth inhibition [1, 7] was 11%, the growth inhibition [1, 8] was 49% and the growth inhibition ([1]; at 50.0 µM) was 90.8% (active). For the same molecule, the growth inhibition [2, 7] was 25%, the growth inhibition [2, 8] was 70% (active) and the growth inhibition ([2]; at 50.0 µM) was 90.8% (active). For the same molecule, the growth inhibition [3, 7] was -11%, the growth inhibition [3, 8] was 92% (active) and the growth inhibition ([3]; at 50.0 µM) was 95.6% (active). The growth inhibition [4, 7] was 40%, the growth inhibition [4, 8] was 34% and the growth inhibition ([4]; at 50.0 µM) was 95.6% (active). The growth inhibition [5, 7] was 12%, the growth inhibition [5, 8] was 49% and the growth inhibition ([5]; at 50.0 µM) was 96.8% (active). The growth inhibition [6, 7] was -11%, the growth inhibition [6, 8] was 77% (active) and the growth inhibition ([6]; at 50.0 µM) was 96.7% (active).

For `CC1(C)OC2OC3C(CN(CCCl)Cc4ccccc4)OC(c4ccccc4)OC3C2O1` (configuration not stated), the growth inhibition [1, 7] was 5%, the growth inhibition [1, 8] was 18% and the growth inhibition ([1]; at 50.0 µM) was 5.3%. It also gave a growth inhibition [2, 7] of -26%, a growth inhibition [2, 8] of -4% and a growth inhibition ([2]; at 50.0 µM) of 8.75%. It also gave a growth inhibition [3, 7] of -10%, a growth inhibition [3, 8] of 31% and a growth inhibition ([3]; at 50.0 µM) of -0.9%. For the same molecule, the growth inhibition [4, 7] was -2%, the growth inhibition [4, 8] was -1% and the growth inhibition ([4]; at 50.0 µM) was 33.8%. The growth inhibition [5, 7] was 0%, the growth inhibition [5, 8] was 23% and the growth inhibition ([5]; at 50.0 µM) was -2.9%. For the same molecule, the growth inhibition [6, 7] was -23%, the growth inhibition [6, 8] was 49% and the growth inhibition ([6]; at 50.0 µM) was 14.2%.

In the case of `CCCCCCCCC(=O)[O][Hg][c]1ccccc1`, the growth inhibition [1, 7] is reported as 99% (active), the growth inhibition [1, 8] is reported as 99% (active) and the growth inhibition ([1]; at 50.0 µM) is reported as 99.5% (active). For the same molecule, the growth inhibition [2, 7] was 100% (active), the growth inhibition [2, 8] was 100% (active) and the growth inhibition ([2]; at 50.0 µM) was 99.7% (active). The growth inhibition [3, 7] was 100% (active), the growth inhibition [3, 8] was 99% (active) and the growth inhibition ([3]; at 50.0 µM) was 99.7% (active). For the same molecule, the growth inhibition [4, 7] was 99% (active), the growth inhibition [4, 8] was 99% (active) and the growth inhibition ([4]; at 50.0 µM) was 99.3% (active). For the same molecule, the growth inhibition [5, 7] was 99% (active), the growth inhibition [5, 8] was 100% (active) and the growth inhibition ([5]; at 50.0 µM) was 99.1% (active). The growth inhibition [6, 7] was 99% (active), the growth inhibition [6, 8] was 100% (active) and the growth inhibition ([6]; at 50.0 µM) was 99.5% (active).

In the case of `CC(CCS(C)(=O)=O)([N+](=O)[O-])[N+](=O)[O-]`, the growth inhibition [1, 7] is reported as 48%, the growth inhibition [1, 8] is reported as 99% (active) and the growth inhibition ([1]; at 50.0 µM) is reported as 55.2%. The growth inhibition [2, 7] was 16%, the growth inhibition [2, 8] was 99% (active) and the growth inhibition ([2]; at 50.0 µM) was 55%. For the same molecule, the growth inhibition [3, 7] was 28%, the growth inhibition [3, 8] was 99% (active) and the growth inhibition ([3]; at 50.0 µM) was 52.6%. For the same molecule, the growth inhibition [4, 7] was 14%, the growth inhibition [4, 8] was 99% (active) and the growth inhibition ([4]; at 50.0 µM) was 56.4%. For the same molecule, the growth inhibition [5, 7] was 27%, the growth inhibition [5, 8] was 99% (active) and the growth inhibition ([5]; at 50.0 µM) was 99% (active). The growth inhibition [6, 7] was 24%, the growth inhibition [6, 8] was 100% (active) and the growth inhibition ([6]; at 50.0 µM) was 98.3% (active).

`C[C@H](N)C(=O)N[C@@H]1[C@H]2C(=C(O)C[C@@H](O)[C@@H]2O)C(=O)O[C@]1(C)C(Cl)Cl` showed a growth inhibition [1, 7] of 18%, a growth inhibition [1, 8] of 22% and a growth inhibition ([1]; at 50.0 µM) of 17.1%. The growth inhibition [2, 7] was 7%, the growth inhibition [2, 8] was 26% and the growth inhibition ([2]; at 50.0 µM) was 13.1%. For the same molecule, the growth inhibition [3, 7] was 12%, the growth inhibition [3, 8] was 25% and the growth inhibition ([3]; at 50.0 µM) was 6.6%. For the same molecule, the growth inhibition [4, 7] was 18%, the growth inhibition [4, 8] was 53% and the growth inhibition ([4]; at 50.0 µM) was 44.9%. The growth inhibition [5, 7] was 7%, the growth inhibition [5, 8] was 26% and the growth inhibition ([5]; at 50.0 µM) was 30.9%. For the same molecule, the growth inhibition [6, 7] was 6%, the growth inhibition [6, 8] was 25% and the growth inhibition ([6]; at 50.0 µM) was 27.4%.
